# The supplement of paper PMC10849652
# About 7,900 targets were measured; listed, in parts, are those with a hit and a random draw of the rest. About 0.6% of all pairs of compound and target were hits. Unmarked numbers belong to inactive results.
# How the values were obtained:
# Assay in all cases: log2 fold change, soluble protein after heating vs DMSO (PISA); higher = thermal stabilisation; K562 cells, 10 uM, 30 min; active = over 0.2 and 3.5 SD of the protein, either way, in both replicates (recomputed)
# [1] = compound: CN1CCN(CCOc2cc(OC3CCOCC3)c3c(Nc4c(Cl)ccc5c4OCO5)ncnc3c2)CC1 [saracatinib]
# Procedure, shortened: (§1)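 Quantification of soluble protein used TMTpro 16plex LC-MS/MS, with channel sums equalised. Samples were the supernatant after 21,000xg for 90 min of pooled aliquots from K562 cells (2×10^6 cells/mL) treated with 10 μM compound for 30 min, heated for 3 min over 48°C-58°C, and extracted in PBS with 0.5% NP-40 at 4°C. Values, from duplicates, describe thermal stability against control samples on a log2 fold-change scale.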
# [2] = compound: CN1CCN(c2nc(C3=C(c4c[nH]c5ccccc45)C(=O)NC3=O)c3ccccc3n2)CC1 [sotrastaurin]
# Procedure, shortened: as §1
# [3] = compound: CN1CC[C@H](c2c(O)cc(O)c3c(=O)cc(-c4ccccc4Cl)oc23)[C@H](O)C1 [alvocidib]
# Procedure, shortened: as §1
# [4] = compound: CN1CCc2c(c3ccccc3n2Cc2ccc(C(=O)NO)cc2)C1 [Tubastatin A]
# Procedure, shortened: as §1
# [5] = compound: CNC(=O)C1=CC=CC=C1NC2=NC(=NC=C2Cl)NC3=C(C=C(C=C3)N4CCOCC4)OC
# Procedure, shortened: as §1
# [6] = compound: CNC(=O)c1ccc(Nc2ncc(C(F)(F)F)c(NCc3nccnc3N(C)S(C)(=O)=O)n2)cc1 [defactinib]
# Procedure, shortened: as §1
# [7] = compound: CNCc1ccc(-c2[nH]c3cc(F)cc4c3c2CCNC4=O)cc1 [rucaparib]
# Procedure, shortened: as §1
# [8] = compound: CNc1nc(-c2ccc3c(N)n[nH]c3c2)cc(N2C[C@@H](C(=O)NC3CCCCC3)CC[C@H]2C)n1
# Procedure, shortened: as §1
# [9] = compound: COC(=O)N[C@@H](C)CNc1nccc(-c2cn(C(C)C)nc2-c2cc(Cl)cc(NS(C)(=O)=O)c2F)n1 [encorafenib]
# Procedure, shortened: as §1
# [10] = compound: COC(=O)[C@H](CCSC)NC(=O)C1=C(C=C(C=C1)NC[C@H](CS)N)C2=CC=CC=C2
# Procedure, shortened: as §1
# [11] = compound: COC1=CC=C(C=C1)CN2C=CC3=C2C=C(C=C3)C(=O)NO
# Procedure, shortened: as §1
# [12] = compound: CON(C)C(=O)N1N=C(c2cc(F)ccc2F)S[C@@]1(CCCN)c1ccccc1 [filanesib]
# Procedure, shortened: as §1
# [13] = compound: CO[C@H]1C[C@@H]2CC[C@@H](C)[C@@](O)(O2)C(=O)C(=O)N2CCCC[C@H]2C(=O)O[C@H]([C@H](C)C[C@@H]2CC[C@H](n3cnnn3)[C@H](OC)C2)CC(=O)[C@H](C)/C=C(\C)[C@@H](O)[C@@H](OC)C(=O)[C@H](C)C[C@H](C)/C=C/C=C/C=C/1C [zotarolimus]
# Procedure, shortened: as §1
# [14] = compound: COc1cc(C(=O)O)ccc1NC(=O)[C@@H]1N[C@@H](CC(C)(C)C)[C@](C#N)(c2ccc(Cl)cc2F)[C@H]1c1cccc(Cl)c1F [idasanutlin]
# Procedure, shortened: as §1
# [15] = compound: COc1cc(Nc2ncc3c(n2)-c2ccc(Cl)cc2C(c2c(F)cccc2OC)=NC3)ccc1C(=O)O [alisertib]
# Procedure, shortened: as §1
# [16] = compound: COc1cc2nc(-c3cc(F)ccc3O)nc(N[C@@H]3CNC[C@H]3C(C)(C)O)c2cc1OC
# Procedure, shortened: as §1
# [17] = compound: COc1cc2ncnc(Nc3ccc(F)c(Cl)c3)c2cc1OCCCN1CCOCC1 [gefitinib]
# Procedure, shortened: as §1
# [18] = compound: COc1cccc2cc(-c3nc([C@H]4CC[C@H](C(=O)O)CC4)n4ncnc(N)c34)[nH]c12
# Procedure, shortened: as §1
# [19] = compound: CS(=O)(=O)CCNCc1ccc(-c2ccc3ncnc(Nc4ccc(OCc5cccc(F)c5)c(Cl)c4)c3c2)o1 [lapatinib]
# Procedure, shortened: as §1
# [20] = compound: CS(=O)(=O)N1CCN(Cc2cc3nc(-c4cccc5[nH]ncc45)nc(N4CCOCC4)c3s2)CC1 [pictilisib]
# Procedure, shortened: as §1
# Sequence of UniProt P42338 (P42338 whole entry, looked up): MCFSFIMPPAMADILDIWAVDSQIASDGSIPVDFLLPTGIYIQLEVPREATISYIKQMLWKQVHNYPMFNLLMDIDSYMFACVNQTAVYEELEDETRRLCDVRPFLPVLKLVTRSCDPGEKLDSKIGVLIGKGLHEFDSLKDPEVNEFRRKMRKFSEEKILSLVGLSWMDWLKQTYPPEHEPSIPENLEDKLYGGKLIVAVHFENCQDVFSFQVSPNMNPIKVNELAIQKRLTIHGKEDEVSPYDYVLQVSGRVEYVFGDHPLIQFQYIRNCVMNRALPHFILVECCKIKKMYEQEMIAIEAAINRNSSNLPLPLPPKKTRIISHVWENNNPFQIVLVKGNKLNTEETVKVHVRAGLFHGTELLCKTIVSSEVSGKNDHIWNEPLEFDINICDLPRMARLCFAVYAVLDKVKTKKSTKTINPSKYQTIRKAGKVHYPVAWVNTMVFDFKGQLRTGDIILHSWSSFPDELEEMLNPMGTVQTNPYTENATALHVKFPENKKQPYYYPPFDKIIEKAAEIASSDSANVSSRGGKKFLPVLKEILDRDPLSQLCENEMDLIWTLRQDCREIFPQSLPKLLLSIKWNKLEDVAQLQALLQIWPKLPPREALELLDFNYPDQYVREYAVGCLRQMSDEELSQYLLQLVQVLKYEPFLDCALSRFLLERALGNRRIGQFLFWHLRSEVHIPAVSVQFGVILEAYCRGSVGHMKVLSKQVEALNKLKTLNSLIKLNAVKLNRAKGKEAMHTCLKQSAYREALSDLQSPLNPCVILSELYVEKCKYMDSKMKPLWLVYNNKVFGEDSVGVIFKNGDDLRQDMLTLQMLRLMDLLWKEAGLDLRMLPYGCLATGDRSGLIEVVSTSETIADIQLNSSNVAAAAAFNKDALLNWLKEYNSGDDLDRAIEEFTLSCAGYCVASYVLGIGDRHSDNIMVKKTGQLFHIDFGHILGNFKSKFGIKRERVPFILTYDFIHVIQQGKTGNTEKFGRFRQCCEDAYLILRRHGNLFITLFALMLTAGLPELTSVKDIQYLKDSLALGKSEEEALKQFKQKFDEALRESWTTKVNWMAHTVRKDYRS
# Sequence of UniProt Q9NW08 (Q9NW08 whole entry, looked up): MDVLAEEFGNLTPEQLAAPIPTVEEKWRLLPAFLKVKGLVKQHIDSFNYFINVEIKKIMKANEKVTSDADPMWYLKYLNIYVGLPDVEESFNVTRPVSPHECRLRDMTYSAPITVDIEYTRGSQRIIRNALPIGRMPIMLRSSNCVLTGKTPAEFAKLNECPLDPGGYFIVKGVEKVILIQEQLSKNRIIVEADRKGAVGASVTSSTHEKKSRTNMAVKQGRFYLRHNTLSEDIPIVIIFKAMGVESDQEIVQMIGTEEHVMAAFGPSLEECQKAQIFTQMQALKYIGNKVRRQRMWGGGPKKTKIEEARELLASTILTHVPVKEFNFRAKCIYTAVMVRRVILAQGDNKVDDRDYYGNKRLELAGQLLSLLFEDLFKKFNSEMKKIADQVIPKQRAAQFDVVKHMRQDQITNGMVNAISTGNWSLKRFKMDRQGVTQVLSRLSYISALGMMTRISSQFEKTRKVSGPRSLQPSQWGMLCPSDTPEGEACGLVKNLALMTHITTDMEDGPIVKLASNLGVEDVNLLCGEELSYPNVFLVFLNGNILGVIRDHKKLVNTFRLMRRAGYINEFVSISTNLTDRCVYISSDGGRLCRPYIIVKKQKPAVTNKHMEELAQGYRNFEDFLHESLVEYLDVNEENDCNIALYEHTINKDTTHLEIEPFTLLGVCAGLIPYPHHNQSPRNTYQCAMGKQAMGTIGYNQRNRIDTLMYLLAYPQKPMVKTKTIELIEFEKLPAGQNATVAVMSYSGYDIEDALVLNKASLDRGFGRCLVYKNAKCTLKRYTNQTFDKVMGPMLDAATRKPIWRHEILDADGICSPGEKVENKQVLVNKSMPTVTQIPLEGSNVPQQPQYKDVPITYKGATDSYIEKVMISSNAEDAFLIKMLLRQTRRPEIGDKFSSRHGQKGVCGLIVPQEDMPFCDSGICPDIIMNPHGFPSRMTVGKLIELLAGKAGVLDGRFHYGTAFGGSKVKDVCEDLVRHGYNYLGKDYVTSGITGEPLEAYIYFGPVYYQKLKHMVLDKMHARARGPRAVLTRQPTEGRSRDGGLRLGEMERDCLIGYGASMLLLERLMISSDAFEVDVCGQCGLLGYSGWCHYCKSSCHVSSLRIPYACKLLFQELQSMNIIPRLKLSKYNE
# Sequence of UniProt O96011 (O96011 whole entry, looked up, change not shown): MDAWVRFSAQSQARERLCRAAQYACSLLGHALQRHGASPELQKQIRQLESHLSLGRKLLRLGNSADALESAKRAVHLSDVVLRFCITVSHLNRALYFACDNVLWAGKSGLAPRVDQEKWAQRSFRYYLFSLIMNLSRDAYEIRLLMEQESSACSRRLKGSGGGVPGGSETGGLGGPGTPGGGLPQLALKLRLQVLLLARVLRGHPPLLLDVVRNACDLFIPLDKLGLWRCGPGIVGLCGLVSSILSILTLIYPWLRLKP
# Sequence of UniProt Q9P2B2 (Q9P2B2 whole entry, looked up): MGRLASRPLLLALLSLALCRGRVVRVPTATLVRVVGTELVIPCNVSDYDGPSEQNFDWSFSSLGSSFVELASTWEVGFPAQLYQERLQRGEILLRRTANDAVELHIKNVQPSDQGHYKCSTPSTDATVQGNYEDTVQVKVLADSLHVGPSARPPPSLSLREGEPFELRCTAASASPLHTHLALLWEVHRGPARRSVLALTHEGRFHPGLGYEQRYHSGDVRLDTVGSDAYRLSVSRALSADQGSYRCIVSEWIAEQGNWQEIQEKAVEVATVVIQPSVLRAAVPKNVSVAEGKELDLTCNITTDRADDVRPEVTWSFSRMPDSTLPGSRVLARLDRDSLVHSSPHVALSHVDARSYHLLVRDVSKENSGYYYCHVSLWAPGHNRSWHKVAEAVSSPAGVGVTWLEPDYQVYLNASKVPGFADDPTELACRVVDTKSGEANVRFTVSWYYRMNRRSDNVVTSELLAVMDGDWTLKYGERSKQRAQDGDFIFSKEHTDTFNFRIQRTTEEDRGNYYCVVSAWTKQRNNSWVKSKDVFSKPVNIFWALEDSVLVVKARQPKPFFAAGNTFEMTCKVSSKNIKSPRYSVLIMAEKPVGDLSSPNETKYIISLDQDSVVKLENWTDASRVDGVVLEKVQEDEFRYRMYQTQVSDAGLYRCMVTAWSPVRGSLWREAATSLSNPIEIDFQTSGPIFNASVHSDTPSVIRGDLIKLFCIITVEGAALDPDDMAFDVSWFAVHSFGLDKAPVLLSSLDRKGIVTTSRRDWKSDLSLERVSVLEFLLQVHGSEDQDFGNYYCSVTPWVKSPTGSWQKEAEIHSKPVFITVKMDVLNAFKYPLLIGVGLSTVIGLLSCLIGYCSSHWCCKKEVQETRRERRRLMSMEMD
# Sequence of UniProt Q5VTL8 (Q5VTL8 whole entry, looked up): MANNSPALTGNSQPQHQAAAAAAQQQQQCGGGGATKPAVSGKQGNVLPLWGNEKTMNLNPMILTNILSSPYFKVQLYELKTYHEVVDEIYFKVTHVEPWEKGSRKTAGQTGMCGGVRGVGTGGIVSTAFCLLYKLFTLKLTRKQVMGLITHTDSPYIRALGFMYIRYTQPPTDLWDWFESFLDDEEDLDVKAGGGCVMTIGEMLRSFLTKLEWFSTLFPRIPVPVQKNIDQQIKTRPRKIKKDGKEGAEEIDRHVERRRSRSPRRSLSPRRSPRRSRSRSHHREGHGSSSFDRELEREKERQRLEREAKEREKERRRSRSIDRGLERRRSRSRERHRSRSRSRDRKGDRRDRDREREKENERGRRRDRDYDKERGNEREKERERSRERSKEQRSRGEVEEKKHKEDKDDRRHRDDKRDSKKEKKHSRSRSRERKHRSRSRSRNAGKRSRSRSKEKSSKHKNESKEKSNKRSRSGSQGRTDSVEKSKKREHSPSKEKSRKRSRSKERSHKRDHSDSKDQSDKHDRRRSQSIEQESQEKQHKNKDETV
# Sequence of UniProt Q9NR12 (Q9NR12 whole entry, looked up): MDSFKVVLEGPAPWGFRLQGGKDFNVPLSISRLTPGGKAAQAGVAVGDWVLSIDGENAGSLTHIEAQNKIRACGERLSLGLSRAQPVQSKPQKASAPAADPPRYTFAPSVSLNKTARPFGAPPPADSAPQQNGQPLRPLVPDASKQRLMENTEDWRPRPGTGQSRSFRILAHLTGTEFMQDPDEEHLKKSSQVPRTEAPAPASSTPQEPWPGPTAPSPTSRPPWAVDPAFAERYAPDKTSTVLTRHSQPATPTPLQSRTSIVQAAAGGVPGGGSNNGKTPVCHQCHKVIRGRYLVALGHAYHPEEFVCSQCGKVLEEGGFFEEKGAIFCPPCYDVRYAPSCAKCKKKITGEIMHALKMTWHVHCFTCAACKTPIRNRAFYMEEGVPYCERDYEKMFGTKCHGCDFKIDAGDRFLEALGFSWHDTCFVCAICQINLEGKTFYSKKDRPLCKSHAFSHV
# Sequence of UniProt Q9UNM6 (Q9UNM6 whole entry, looked up): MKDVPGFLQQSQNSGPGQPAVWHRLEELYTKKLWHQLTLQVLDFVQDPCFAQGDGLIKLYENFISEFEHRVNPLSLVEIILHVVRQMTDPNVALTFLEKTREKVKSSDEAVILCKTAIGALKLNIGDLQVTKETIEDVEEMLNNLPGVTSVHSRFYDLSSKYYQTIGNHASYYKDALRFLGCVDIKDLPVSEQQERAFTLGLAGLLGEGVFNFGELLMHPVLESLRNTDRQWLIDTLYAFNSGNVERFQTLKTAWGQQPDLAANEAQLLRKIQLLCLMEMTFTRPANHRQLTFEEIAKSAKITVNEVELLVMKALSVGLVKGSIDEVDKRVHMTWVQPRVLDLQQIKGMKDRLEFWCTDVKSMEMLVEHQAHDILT
# Sequence of UniProt Q8NAV1 (Q8NAV1 whole entry, looked up): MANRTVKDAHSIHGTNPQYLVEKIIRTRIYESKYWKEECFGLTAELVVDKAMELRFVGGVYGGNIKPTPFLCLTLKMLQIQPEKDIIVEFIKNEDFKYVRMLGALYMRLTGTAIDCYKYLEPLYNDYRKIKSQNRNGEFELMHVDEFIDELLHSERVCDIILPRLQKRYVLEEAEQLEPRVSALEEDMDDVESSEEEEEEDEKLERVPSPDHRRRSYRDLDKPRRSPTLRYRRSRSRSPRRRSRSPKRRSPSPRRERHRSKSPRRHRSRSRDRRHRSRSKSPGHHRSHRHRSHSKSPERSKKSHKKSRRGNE
Target,log2 fold change [1],log2 fold change [2],log2 fold change [3],log2 fold change [4],log2 fold change [5],log2 fold change [6],log2 fold change [7],log2 fold change [8],log2 fold change [9],log2 fold change [10],log2 fold change [11],log2 fold change [12],log2 fold change [13],log2 fold change [14],log2 fold change [15],log2 fold change [16],log2 fold change [17],log2 fold change [18],log2 fold change [19],log2 fold change [20]
PSMC6 (UniProt P62333),-0.01,0.015,0.09,-0.025,-0.003,0.079,0.04,0.009,0.035,0.026,-0.059,0.083,-0.003,0.005,-0.093,-0.024,-0.038,-0.057,0.049,-0.054
PDLIM7 (UniProt Q9NR12),0.002,0.016,-0.032,-0.022,-0.014,-0.083,0.002,-0.013,0.021,-0.021,0.055,0.014,0.014,-0.042,-0.06,0.03,-0.104,0.012,0.012,-0.046
PRPSAP2 (UniProt O60256),0.011,0.084,0.003,-0.018,-0.017,0.01,-0.014,0.03,-0.004,-0.012,-0.168,0.084,0.029,0.012,-0.078,0.011,-0.022,0.025,-0.011,-0.233 (active)
PRPF38A (UniProt Q8NAV1),0.019,0.016,-0.024,-0.024,0.052,-0.036,0.121,-0.035,-0.034,-0.008,-0.113,0.046,-0.014,0.035,-0.033,0.041,0.009,0.002,-0.035,0.085
PRPF38B (UniProt Q5VTL8),0.011,-0.006,-0.073,-0.027,-0.287 (active),-0.27 (active),-0.08,-0.039,0.015,0.044,-0.004,0.163,0.016,0.039,-0.09,0.083,0.002,0.043,0.027,0.065
POLR3B (UniProt Q9NW08),-0.056,-0.129,-0.074,-0.045,-0.004,-0.03,-0.032,-0.047,0.039,-0.028,0.026,0.065,0.075,0.008,-0.086,0.08,0.105,-0.135,0.008,-0.019
PIK3CB (UniProt P42338),-0.019,0.01,-0.026,0.001,-0.011,-0.04,0.014,0.042,-0.015,-0.003,0.063,0.007,0.042,-0.041,0.003,0.02,0.048,0.01,0.001,0.258 (active)
PCBP2 (UniProt F8VRH0),0.255,-0.319,0.106,0.155,0.105,0.009,0.066,-0.014,0.014,0.066,0.139,0.107,0.013,0.218,0.305,-0.34,0.055,-0.21,0.06,-0.231
PSMD13 (UniProt Q9UNM6),-0.073,0,0.061,0.038,0.027,0.068,0.024,0.043,0.063,0.003,-0.127,0.095,0.009,-0.054,-0.04,-0.025,-0.026,-0.05,0.038,-0.01
QKI (UniProt Q96PU8),-0.004,-0.001,-0.106,0.062,-0.044,-0.23 (active),-0.006,-0.036,-0.036,0.004,-0.004,-0.004,-0.026,-0.032,-0.077,-0.079,0.019,0.011,-0.007,-0.032
PTGFRN (UniProt Q9P2B2),0.029,0.082,-0.029,0,-0.092,-0.049,-0.024,0.056,-0.004,0.053,0.006,0.129,-0.021,0.073,0.01,0.139,0.025,0.124,0.036,0.122
PEX11B (UniProt O96011),0.052,-0.009,-0.001,-0.021,0.001,-0.042,-0.006,-0.022,0.024,-0.041,0.021,-0.038,-0.009,-0.076,-0.071,-0.063,-0.037,0.019,0.023,0.004
